Compounds with a hit are over-represented: about 6.7% of the library has one in this group of screens.
KB-3-1 cytotox: kills parental KB-3-1 adenocarcinoma cells. KB-3-1 viability, CellTiter-Glo ATP luminescence, 72 h. Potency, µM (doses to about 46.1 µM), most hits filed as cytotoxic. hit rate 1.4% among 400,000. AID 1347075; also: nearly all actives have a fitted effect of over 60% in size
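Cells are dispensed, compounds pinned in, plates held at 37 °C for 72 h, then CellTiter-Glo is added and luminescence read after 10 minutes. Cell line: parental KB-3-1 in phenol-red-free DMEM, 10% FBS.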
PINK1 expr mod: PINK1 expression modulation; PINK1 immunofluorescence, high-content cytometry, 24 h; hit rate 0.2% among 410,000; Potency, µM (top dose mostly 76.6 µM), usual class: activators; active = well fitted activation curve with a large enough effect; inconclusive = small, poorly fitted or top-dose-only effect; cell line not stated here; also: nearly all actives have a fitted effect of over 65% in size
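PINK1 protein, normally rapidly degraded, was detected by immunofluorescence after 24 hour compound treatment of a stable cell line. Titration data (5 concentrations) came from laser-scanning cytometry, with CCCP-treated wells as controls.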
SW480 rerep: DNA re-replication induction in SW480 cells. SW480 DNA re-replication, Hoechst DNA content imaging, 48 h. Potency, µM (titrated, usually from 46.1 µM), most hits filed as activators. hit rate 1.8% among 340,000; also: nearly all actives have a fitted effect of over 55% in size
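DNA re-replication was detected as more nuclei of elevated Hoechst intensity after 48 hr exposure to compound (23 nL pinned per well of 250 cells).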
MCF10A rerep: induces DNA re-replication in MCF 10a normal breast cells | MCF 10A DNA re-replication, Hoechst nuclear intensity, 48 h | Potency, µM (highest dose often 46.1 µM), most hits filed as activators | hit rate 2.9% among 350,000 | AID 624296; also: nearly all actives have a fitted effect of over 50% in size
KB-V1 cytotox: kills drug-selected multidrug resistant KB-V1 cells | KB-V1 MDR cells viability, CellTiter-Glo, 72 h | Potency, µM (top dose mostly 46.1 µM), actives largely listed as cytotoxic | hit rate 3.4% among 400,000; also: nearly all actives have a fitted effect of over 60% in size
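Drug-selected KB-V1 cells, grown in DMEM lacking phenol red with 10% FBS, receive compound titrations; after three days at 37 degrees C, surviving cell ATP is quantified by CellTiter-Glo luminescence and responses normalized and curve-fitted.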
Of the large screens only hits and unclear results are named; the others gave an inactive call; ! = a repeat was not active. Unless noted, calls follow the shape of the dose curve; as a rule, active = well fitted curve in the direction sought with a large enough effect; inconclusive = small, poorly fitted or top-dose-only effect, or another doubt; inactive = no such curve, though single readings can be large; an effect the other way counts as inactive or inconclusive.

COc1ccc(Nc2nnc(SCC(=O)NC(=O)Nc3ccc4c(c3)OCCO4)s2)cc1	SW480 rerep 10.3µM, MCF10A rerep 13µM
Cc1ccc(-n2c(C)cc(C(=O)COC(=O)c3c(C)noc3C)c2C)cc1	KB-3-1 cytotox 18.4µM, KB-V1 cytotox 6.51µM
CC(=O)N1CCC2(CC1)CN(C(=O)Nc1cccc(C#N)c1)C2	none (no result: KB-3-1 cytotox, SW480 rerep, MCF10A rerep, KB-V1 cytotox)
Cc1ccc(CNC(=O)CSc2nc3ccccc3nc2Cc2ccc(C)cc2)cc1	none (no result: SW480 rerep, MCF10A rerep)
CN(C)c1nc(OCCNC(=O)COc2ccccc2Cl)nc(N(C)C)n1	MCF10A rerep inconclusive, KB-V1 cytotox 1.6µM
N=c1c(C(=O)NC2CCCCC2)cc2c(=O)n3ccccc3nc2n1Cc1cccnc1	SW480 rerep 15µM, MCF10A rerep inconclusive
O=C(NNc1ncnc2c1cnn2-c1cccc(Cl)c1)c1ccco1	SW480 rerep 20.6µM, MCF10A rerep inconclusive
Cc1cnc(C(=O)Nc2ccc(F)cc2)cn1	KB-V1 cytotox inconclusive
COc1ccccc1Cn1c(CCCO)nc2ccccc21	KB-V1 cytotox inconclusive
CCCCCn1c(=O)[nH]c2cc(C(=O)NCc3ccc(OC)cc3)ccc2c1=O	none (no result: SW480 rerep, MCF10A rerep)
C=CCn1c(SCC(=O)Nc2ccc(-c3nc4ccc(C)cc4s3)cc2)nnc1-c1ccccc1	SW480 rerep 10µM, MCF10A rerep 4.1µM, KB-V1 cytotox inconclusive
OC1CCCN(CC(O)COC(c2ccc(F)cc2)c2ccc(F)cc2)C1 (configuration not stated)	none
COc1ccccc1Cn1c(C)nc2ccccc21	KB-V1 cytotox inconclusive
O=C(NCc1ccco1)c1ccc(-c2ccc3nccn3c2)cc1	none (no result: SW480 rerep, MCF10A rerep)
CCOc1ccc2nc(NC(=O)CSc3nc(SC)ns3)sc2c1	KB-V1 cytotox 23.1µM
O=C(CSc1nnnn1-c1ccc2c(c1)OCO2)NCc1ccccc1	KB-3-1 cytotox 7.31µM, SW480 rerep 16.4µM, KB-V1 cytotox 11.6µM
CCCCCOc1ccc(NC(=O)c2cc(SC)ccc2Cl)cc1	KB-3-1 cytotox inconclusive, PINK1 expr mod 14µM, KB-V1 cytotox inconclusive
Cc1csc(=O)n1CCC(=O)OCC(=O)NNC(=O)c1ccc(Cl)cc1	none
COc1ccc(OC)c(CNC(=O)COc2cc(=O)n(C)c3ccccc23)c1	KB-V1 cytotox 18.4µM
COc1ccc(-c2ccc(F)cc2)cc1[C@H]1[C@H]2C=CC[C@@H](C)[C@@H]2C(=O)N1Cc1ccccc1	KB-3-1 cytotox inconclusive, PINK1 expr mod inconclusive, MCF10A rerep 20.6µM, KB-V1 cytotox inconclusive
COC(=O)C1=CNC=C(C(=O)OC)C1c1ccccc1Cl	SW480 rerep inconclusive, MCF10A rerep inconclusive
COC(=O)C1CCN(c2ccc([N+](=O)[O-])cc2[N+](=O)[O-])CC1	KB-V1 cytotox 16µM
O=C(NC1CCCCC1)c1c[nH]c2ccc(S(=O)(=O)Nc3ccccc3F)cc2c1=O	KB-3-1 cytotox inconclusive (no result: SW480 rerep, MCF10A rerep)
COc1ccc(Nc2nc(-c3ccc(OC)cc3)cs2)cc1	KB-V1 cytotox inconclusive
O=Cc1cccc(C=O)c1	none (no result: PINK1 expr mod, SW480 rerep, MCF10A rerep)
CC(C)(C)c1ccc(/C=N/Nc2ccc(C(=O)O)cc2)cc1	MCF10A rerep inconclusive
CN(CC(=O)Nc1ccc(Cl)c(C(F)(F)F)c1)C(=O)c1cccc2cccnc12	KB-V1 cytotox 18µM
CCSc1nnc(NC(=O)CSc2nnc(Cc3cccn3C)n2CCc2ccccc2)s1	KB-V1 cytotox 8.2µM
Cc1ccccc1CN(c1ccc(C(=O)N2CCCC2)cc1)S(C)(=O)=O	MCF10A rerep inconclusive (no result: PINK1 expr mod)
Cc1ccc(Cn2c(=N)c(C(=O)NC3CCCC3)cc3c(=O)n4ccccc4nc32)cc1	SW480 rerep 1.6µM, MCF10A rerep inconclusive
CN(C)S(=O)(=O)c1cccc2c1C(=O)c1ccccc1C2=O	SW480 rerep 21µM
COc1ccc(OC)c(C2=NOC(C(=O)NCCN3CCOCC3)C2)c1 (configuration not stated)	KB-V1 cytotox inconclusive

Screens deposited in PubChem BioAssay by National Center for Advancing Translational Sciences (NCATS).
